# Experimental data taken from PubChem BioAssay (EPA / NIEHS).
# Records with an inconclusive call do not appear. The source made the active and inactive calls. How the source made its calls: active means hit-call score of the fitted dose curve at least 0.9, where 1 is the maximum; inconclusive means response in the unintended direction; inactive means score below 0.9.
# Read-out: Broad substrate specificity ATP-binding cassette transporter ABCG2 (Homo sapiens) (UniProt Q9UNQ0)
# Assay: CLD_ABCG2_24hr: CellzDirect (CLD) Gene Expression Assay for ABC Transporter (ABCG2) at 24 hours (AID 2283685)
# Protocol: CLD_24hr is a cell-based, multiplexed-readout assay that uses hepatocyte, a human liver primary cell, with measurements taken at 24 hours after chemical dosing in a 96-well plate.CLD_ABCG2_24hr is one of 16 assay component(s) measured or calculated from the CLD_24hr assay. It is designed to make measurements of mRNA induction, a form of inducible reporter, as detected with chemiluminescence signals by Quantitative Nuclease Protection Assay (qNPA) technology.Data from the assay component CLD_ABCG2_24hr was analyzed at the endpoint, CLD_ABCG2_24hr, in the positive analysis fitting direction relative to DMSO as the negative control and baseline of activity. Using a type of inducible reporter, gain-of-signal activity can be used to understand changes in the reporter gene as they relate to the gene ABCG2. Furthermore, this assay endpoint can be referred to as a primary readout. To generalize the intended target to other relatable targets, this assay endpoint is annotated to the transporter intended target family, where subfamily is ABC transporter.
# Human hepatocyte cultures were treated daily for two consecutive days with fresh dosing solutions containing appropriate concentrations of the 320 ToxCast chemicals (chemical identities were blinded to CellzDirect and other ToxCast collaborators), vehicle control (0.2% DMSO), and positive control inducers as summarized in Table 1. Due to the large number of treatment groups and chemicals examined, the ToxCast chemicals were divided into two groups (spanning two independent cultures of hepatocytes from separate donor preparations (Hu778: ToxCast plates 1 and 2; Hu776: ToxCast plates 3 and 4). Each preparation of human hepatocyte cultures was treated with respective vehicle control, medium only control, set of six positive controls/reference chemicals for the five hepatic receptor pathways, and a subset of eight of the ToxCast chemicals (indoxacarb, pyrithiobac-sodium, norflurazon, cyhalofop-butyl, methomyl, thiram, acetochlor, and propiconazole). These replicate data, coupled with internal replicates designed within the blinded ToxCast chemical library, provided additional data to evaluate interindividual differences between hepatocyte preparations and their potential impact on chemical profiles.Cell morphology and integrity were evaluated using phase-contrast microscopy as an indicator of hepatocyte cell health (Tyson & Green, 1987). Cultures for each treatment group (i.e., media, vehicle [0.2% DMSO], positive control inducers [multiple concentrations], and the ToxCast chemicals [multiple concentrations]) were observed and cell morphology was assessed relative to vehicle control cultures at each harvest time point (0, 6, 24, or 48 h). […] Images were evaluated at the conclusion of the study to assess changes in cell integrity and account for the effects of chemical exposure on uncharacteristic changes in concentration-dependent gene expression profiles. The results from these determinations of apparent cytotoxicity were annotated (yes/no) alongside the corresponding qNPA data for reference.At the conclusion of each treatment period, hepatocyte cultures (96-well) were washed with 1 volume of HBSS, lysed by addition of 25 ul ArrayPlate lysis buffer (HTG, Tucson, AZ), and 70 ul/well of Denaturation Oil, denatured by incubation at 95C for 10 min, and frozen at approximately -70C until analysis by nuclease protection assay (qNPA) (Roberts et al., 2007). For qNPA analysis, cell lysates were thawed at 50C for approximately 30 min, qNPA probes were added, and samples were incubated at 95C for 10 min to begin the detection process by denaturing the target RNA, dissociating the duplexes and secondary structure hybridization. At the conclusion of the hybridization period, S1 nuclease reagent was added to each sample to digest all nonprotected nucleotides at 50C for 60-90 min. […]
# Sequence of Broad substrate specificity ATP-binding cassette transporter ABCG2 (Homo sapiens) (Q9UNQ0 whole entry, looked up): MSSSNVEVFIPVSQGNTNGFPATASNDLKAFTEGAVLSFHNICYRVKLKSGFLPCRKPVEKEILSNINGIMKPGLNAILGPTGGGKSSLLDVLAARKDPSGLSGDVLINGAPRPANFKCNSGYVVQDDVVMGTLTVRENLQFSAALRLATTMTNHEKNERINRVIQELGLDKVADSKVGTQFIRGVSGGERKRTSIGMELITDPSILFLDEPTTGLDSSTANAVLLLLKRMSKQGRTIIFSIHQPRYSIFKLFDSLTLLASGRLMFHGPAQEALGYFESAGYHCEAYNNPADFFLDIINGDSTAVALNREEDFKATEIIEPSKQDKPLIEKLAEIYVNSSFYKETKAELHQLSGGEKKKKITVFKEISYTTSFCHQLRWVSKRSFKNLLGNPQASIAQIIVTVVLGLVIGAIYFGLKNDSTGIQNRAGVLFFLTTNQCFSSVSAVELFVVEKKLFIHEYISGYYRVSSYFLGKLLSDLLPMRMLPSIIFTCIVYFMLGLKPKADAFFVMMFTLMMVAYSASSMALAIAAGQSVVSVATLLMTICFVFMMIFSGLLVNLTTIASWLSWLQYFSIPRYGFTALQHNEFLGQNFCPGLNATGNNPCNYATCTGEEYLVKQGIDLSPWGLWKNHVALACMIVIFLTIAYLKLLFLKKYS
row,SMILES,outcome
1,COc1nc(NC(C)C)nc(NC(C)C)n1,inactive
2,Cc1c(F)c(F)c(COC(=O)C2C(/C=C(\Cl)C(F)(F)F)C2(C)C)c(F)c1F (configuration not stated),inactive
3,COc1cnc(OC)n2nc(NS(=O)(=O)c3c(OCC(F)F)cccc3C(F)(F)F)nc12,inactive
4,CCCCNC(=O)n1c(NC(=O)OC)nc2ccccc21,inactive
5,C=CC1(C)OC(=O)N(c2cc(Cl)cc(Cl)c2)C1=O (configuration not stated),inactive
6,CO/C=C(/C(=O)OC)c1ccccc1Oc1cc(Oc2ccccc2C#N)ncn1,inactive
7,CCON=C(CC)C1=C(O)CC(c2c(C)cc(C)cc2C)CC1=O (configuration not stated),inactive
8,CCOC(=O)CC(SP(=S)(OC)OC)C(=O)OCC (configuration not stated),inactive
9,CCOP(=S)(OCC)SCn1c(=O)oc2cc(Cl)ccc21,inactive
10,COC(=O)N(OC)c1ccccc1COc1ccn(-c2ccc(Cl)cc2)n1,inactive
11,COc1nc(C)nc(NC(=O)NS(=O)(=O)c2ccccc2CCC(F)(F)F)n1,inactive
12,C=CCC1=C(C)[C@@H](OC(=O)[C@@H]2[C@@H](C=C(C)C)C2(C)C)CC1=O,inactive
13,C=CCC1=C(C)C(OC(=O)C2C(C=C(C)C)C2(C)C)CC1=O (configuration not stated),inactive
14,CCCCNC(=O)OCC#CI,inactive
15,CC(C)(C)c1ccc(CSc2cnn(C(C)(C)C)c(=O)c2Cl)cc1,inactive
16,CNC(=O)ON=CC(C)(C)SC,inactive
17,CC1COC(Cn2cncn2)(c2ccc(Oc3ccc(Cl)cc3)cc2Cl)O1 (configuration not stated),inactive
18,CC(Oc1ccc(Cl)cc1Cl)C(=O)O (configuration not stated),inactive
19,OC(c1ccc(Cl)cc1)(c1cncnc1)c1ccccc1Cl (configuration not stated),inactive

row,SMILES,outcome
1,COc1nc(C)nc(NC(=O)NS(=O)(=O)c2ccccc2Cl)n1,inactive
2,O=C(O)COc1nc(Cl)c(Cl)cc1Cl,inactive
3,CS/C(C)=N/OC(=O)N(C)SN(C)C(=O)O/N=C(\C)SC,inactive
4,CCc1nn(C)c(C(=O)NCc2ccc(C(C)(C)C)cc2)c1Cl,inactive
5,Fc1ccc(Oc2ccnc3cc(Cl)cc(Cl)c23)cc1,inactive
6,CCOC(=O)C(Cl)Cc1cc(-n2nc(C)n(C(F)F)c2=O)c(F)cc1Cl (configuration not stated),inactive
7,COP(=S)(OC)Oc1nc(Cl)c(Cl)cc1Cl,inactive
8,CCCCOC(=O)c1ccccc1C(=O)OCCCC,inactive
9,C#CCOS(=O)OC1CCCCC1Oc1ccc(C(C)(C)C)cc1 (configuration not stated),inactive
10,CN(C)C(=S)SSC(=S)N(C)C,inactive
11,Oc1ccccc1-c1ccccc1,inactive
12,CC(C)Oc1cc(-n2nc(C(C)(C)C)oc2=O)c(Cl)cc1Cl,inactive
13,N#Cc1nn(-c2c(Cl)cc(C(F)(F)F)cc2Cl)c(N)c1S(=O)C(F)(F)F (configuration not stated),inactive
14,Cc1cc(Cl)ccc1OCC(=O)O,inactive
15,Cc1ccc(-c2c(Cl)nc(C#N)n2S(=O)(=O)N(C)C)cc1,inactive
16,N#CC(CCc1ccc(Cl)cc1)(Cn1cncn1)c1ccccc1 (configuration not stated),inactive
17,COC(=O)C(C)Oc1ccc(Oc2ccc(Cl)cc2Cl)cc1 (configuration not stated),inactive
18,CCCC1COC(Cn2cncn2)(c2ccc(Cl)cc2Cl)O1 (configuration not stated),inactive
